In PubChem BioAssay (NCI) one finds growth data, which are given here for 39 compounds.

About 83,000 compounds went through this panel and 20% of them were active in at least one assay; those are over-represented in the sample as a whole.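 Activity criterion: percent growth below 10, measured after cells in 96-well plates were exposed to a single compound concentration for 48 hours.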 Values without a mark were called inactive. The source made the active and inactive calls.

For the assay, the system named is SF-295 CNS. Nature of the assay: NCI-60 one-dose screen, 48 h (100 = growth as untreated, 0 = no growth, -100 = all killed). As to conditions: 10 µM unless noted.
For the compound `CC(=O)O[C@H]1CC[C@]2(C)[C@H]3CC=C4[C@@H]5CC(C)(C)CC[C@]5(C(=O)OCC(COC(=O)C(Cl)Cl)(COC(=O)C(Cl)Cl)NC(=O)C(Cl)Cl)CC[C@@]4(C)[C@]3(C)CC[C@H]2C1(C)C`, the growth is 80.4%.

Turning to `Clc1ccc(Cl)c(N=Cc2ccc3c(c2)OCO3)c1`, the growth is 106%.

Consider `CCN(CC)c1ccc2c(cc1=O)[C@@H](NC(C)=O)CCc1cc(OC)c(OC)c(OC)c1-2`, for which the growth was 11.3%.

In the case of `COc1ccc(CNc2c3ccccc3nc3ccc(OC)cc23)cc1`, the growth was 19.4%.

Take `NC(=O)c1ccc[n+](Cc2ccccc2)c1`: the growth was 109%.

Take `N/N=C(\C(=N\N)c1ccccc1)c1ccccc1`: the growth is 105%.

On to `CC1=C(O)C(=O)CC1`, for which the growth is 94.9%.

Consider `CCN(CC)CCCC(C)Nc1ccnc2ccc(Oc3ccccc3)cc12` (centres undefined), for which the growth was 93.7%.

As for `COc1cc2ncnc(Nc3ccc(S(=O)(=O)Nc4nccs4)cc3)c2cc1OCCCN1CCOCC1`, the growth was 108%.

For `CC(=O)Cc1ccccn1`, the growth was 84.1%.

As to `CC1OC(n2c3ccccc3c3c4c(c5c6ccccc6[nH]c5c32)C(=O)N(CCN[C@H]2CCC[C@@H]2N)C4=O)CC(O)C1O` (some centres undefined), the growth is 25.6%.

Turning to `O=C(C(=O)N1CCCC1)c1cn(CCCn2cc(C(=O)C(=O)N3CCCC3)c3cc(Br)ccc32)c2ccc(Br)cc12`, the growth is -22.4% (active).

Consider `CCCCCCCOc1cccc(/C=C2\N=C3SCCCN3C2=O)c1`, for which the growth was 93.8%.

As for `COc1ccc(NC(=O)c2sc3c(=O)[nH]c(C(F)(F)F)nc3c2C)cc1`, the growth was 111%.

With `C=C[C@H]1CCC/C=C/[C@@H]2C[C@H](O)C[C@H]2[C@H](O)/C=C/C(=O)O1`, the growth was 17.2%.

`C=CC(=O)N1CN(C(=O)C=C)CN(C(=O)C=C)C1`: the growth was 112%.

`CC(C)CCSc1nc(Nc2ccccc2)c(C#N)c(-c2ccc(F)cc2)n1`: the growth is 34.5%.

On to `COC(=O)c1ccc2c(c1)nc(-c1cc3ccccc3[nH]c1=O)n2-c1cc(C(C)(C)C)[nH]n1`, for which the growth is 93.8%.

As for `O=C1NN(C(=O)c2ccccc2)C(c2ccc(Cl)c(Cl)c2)=C/C1=C\c1ccccc1[N+](=O)[O-]`, the growth was -37.5% [6.75 µM] (active).

Consider `O=C(CCl)Nc1ccc2c(c1)C(=O)c1ccccc1C2=O`, for which the growth was 69.9%.

For the compound `CCOC(=O)C1C(=O)C=C(c2cc(OC)c(OC)c(OC)c2)CC1c1sc(N(C)Cc2ccccc2)nc1Cl` (centres undefined), the growth was 89.3%.

Take `N/C(=N\OC(=O)c1ccccc1)C(C(=O)NOC(=O)c1ccccc1)C1CCCCC1` (centres undefined): the growth is 41.6%.

Turning to `C=C(C)[C@@H]1CC[C@]2(C(=O)O)CC[C@]3(C)[C@H](CC[C@@H]4[C@@]5(C)C[C@@H](CC#Cc6ccc(C(C)=O)s6)[C@H](O)C(C)(C)[C@@H]5CC[C@]43C)[C@@H]12`, the growth was 48.9%.

Take `CC(C)[C@@H]1C=C2CC[C@H]3[C@](C)(CN)CCC[C@]3(C)[C@H]2CC1`: the growth was 54.8%.

Take `COc1ccc(-c2cc(-c3cn(-c4cccc(Cl)c4)nc3-c3ccc(OC)cc3)[nH]c(=S)n2)cc1`: the growth is 93%.

Regarding `CCN1CCN(Cc2ccc(NC(=O)Nc3ccc(-n4ccc5c(NC(=O)c6ccccc6)nccc54)cc3)cc2C(F)(F)F)CC1`, the growth was -18.9% (active).

As for `Clc1ccc(C2=NN[C@H](c3cn(-c4ccccc4)nc3-c3ccccc3)C2)cc1`, the growth was -20.8% (active).

`CC(C)CC1NC(=O)C(CC(C)C)N(CO)C1=O` (centres undefined): the growth was 120%.

With `c1ccc(-c2ccc(-c3ccccc3)[nH]2)cc1`, the growth was 109%.

For the compound `C=CCN(CC#N)CC=C`, the growth was 108%.

As to `COc1ccc2c(c1)sc1nc(-c3ccccc3)c(-c3cccc4ccccc34)n12`, the growth is -38.7% (active).

As to `CC(C)c1nc2ccccc2n1CC(=O)N/N=C/c1cccc(O)c1`, the growth was 103%.

For the compound `CCCCCCCC/C=C\CCCCCCCC(=O)OCCCCCC`, the growth was 95.6%.

For `CCN(CC)c1ccc(/C=N/NC(=O)c2ccc(S(C)(=O)=O)cc2)c(O)c1`, the growth is 21.4%.

Consider `CC(=O)CC(c1ccc([N+](=O)[O-])cc1)c1c(O)c2ccccc2oc1=O` (centres undefined), for which the growth was 104%.

As to `CC1CCCN(CCCCOc2ccc(-c3ccc(C#N)cc3)cc2)C1` (centres undefined), the growth was 94.6%.

`Cn1c(-c2ccccc2)cc(=O)n1-c1ccccc1`: the growth was 122%.

Turning to `O=C(NCCN1CCCC1)n1cc(-c2ccncc2)c(-c2cc(O)cc(Cl)c2)n1`, the growth was 125%.

For `C(=Nc1ccc(-c2ccc(N=Cc3ccccc3)cc2)cc1)c1ccccc1`, the growth is 99.2%.
